This is part of a sample that, as a whole, favours compounds with a hit. Of some 83,000 tested, about 20% had one in any assay.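 Note: values are percent growth. 100 is the growth of untreated cells, values between 100 and 0 indicate rising inhibition; between -100 and 0 indicates cell death.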 Calls of active or inactive are those of the source. How the source made its calls: active means growth percent below 10; inactive means the rest.
What was measured:
Experiment in all cases: NCI-60 one-dose screen, 48 h (100 = growth as untreated, 0 = no growth, -100 = all killed)
DU-145 prostate = conditions: 10 µM unless noted
K-562 leukemia = conditions: 10 µM unless noted
MDA-MB-231 breast = conditions: 10 µM unless noted
RXF 393 renal = conditions: 10 µM unless noted
SF-268 CNS = conditions: 10 µM unless noted
SF-295 CNS = conditions: 10 µM unless noted
SF-539 CNS = conditions: 10 µM unless noted
UACC-257 melanoma = conditions: 10 µM
M14 melanoma = conditions: 10 µM unless noted
MALME-3M melanoma = conditions: 10 µM unless noted

SMILES	growth (DU-145 prostate)	growth (K-562 leukemia)	growth (MDA-MB-231 breast)	growth (RXF 393 renal)	growth (SF-268 CNS)	growth (SF-295 CNS)	growth (SF-539 CNS)	growth (UACC-257 melanoma)	growth (M14 melanoma)	growth (MALME-3M melanoma)
COc1ccc(/C=C/C(=O)c2ccc(B(O)O)cc2)cc1O	75.6% (inactive)	24.6% (inactive)	90.8% (inactive)	81.4% (inactive)	81.6% (inactive)	98.5% (inactive)	71.3% (inactive)	94.3% (inactive)	74.1% (inactive)	–
O=S(=O)(NCCCNc1nccc(-c2c(-c3ccc(O)cc3)nc3sccn23)n1)c1ccc(F)cc1	10.6% (inactive)	7.51% (active)	7.09% (active)	-12.7% (active)	17.8% (inactive)	-34.9% (active)	0.696% (active)	4.9% (active)	-26.2% (active)	–
Clc1ccc([I+]c2ccc(Cl)cc2Cl)c(Cl)c1	4.04% (active)	–	38.3% (inactive)	-15.1% (active)	26.5% (inactive)	97.4% (inactive)	16.8% (inactive)	66.4% (inactive)	88.8% (inactive)	50.2% (inactive)
COc1ccc(C2=NN(c3ccc(S(N)(=O)=O)cc3)C(c3cn(-c4ccccc4)nc3-c3ccc(Cl)cc3)C2)cc1 (stereo not given)	95.2% (inactive)	66.9% (inactive)	93.5% (inactive)	97.3% (inactive)	85.6% (inactive)	93.1% (inactive)	102% (inactive)	95.4% (inactive)	83.9% (inactive)	–
COc1cc(CNC(=O)CSc2nc3ccccc3c(=O)n2Cc2cc(OC)c(OC)c(OC)c2)cc(OC)c1OC	108% (inactive)	–	94.4% (inactive)	97.4% (inactive)	97.5% (inactive)	105% (inactive)	96.3% (inactive)	94.2% (inactive)	97.2% (inactive)	97.5% (inactive)
c1ccc2nc(-c3ccc4ccccc4n3)ccc2c1	106% (inactive)	93.3% (inactive)	–	117% (inactive)	95.9% (inactive)	93.5% (inactive)	88.3% (inactive)	106% (inactive)	90.2% (inactive)	83.5% (inactive)
Cc1ccc(C2=NN(c3ccc(S(N)(=O)=O)cc3)C(c3cn(-c4ccccc4)nc3-c3ccccc3)C2)cc1 (stereo not given)	65.7% (inactive)	21.9% (inactive)	82.7% (inactive)	95.8% (inactive)	42.7% (inactive)	104% (inactive)	112% (inactive)	98.8% (inactive)	96.1% (inactive)	–
COc1cc(/C=C2\CCCC3=C2N=C2SC(C)=NN2C3c2cc(OC)c(OC)c(OC)c2)cc(OC)c1OC (stereo not given)	4.69% (active)	6.05% (active)	-39.6% (active)	24.2% (inactive)	9.86% (active)	5.96% (active)	-21.6% (active)	49.3% (inactive)	10.6% (inactive)	–
COC(=O)[C@H]1[C@H](OC)[C@@H](OC(=O)/C=C/c2ccncc2)CC2CN3CCc4c([nH]c5cc(OC)ccc45)[C@@H]3C[C@@H]21 (stereo not given in full)	80% (inactive)	57.3% (inactive)	62.2% (inactive)	72.7% (inactive)	80.3% (inactive)	90.4% (inactive)	91% (inactive)	62.3% (inactive)	78.4% (inactive)	–
CC(=O)OCC1OC(OCC2OC(OC(C)=O)C(OC(C)=O)C(OC(C)=O)C2OC(C)=O)C(OC(C)=O)C(OC(C)=O)C1OC(C)=O (stereo not given)	110% (inactive)	106% (inactive)	–	71% (inactive)	105% (inactive)	99.3% (inactive)	108% (inactive)	95.8% (inactive)	107% (inactive)	108% (inactive)
Clc1ccc(-c2nc(-c3ccco3)cn3ccnc23)cc1	67.3% (inactive)	68.9% (inactive)	–	41.6% (inactive)	64.3% (inactive)	15.1% (inactive)	62.2% (inactive)	75.2% (inactive)	97.4% (inactive)	77% (inactive)
O=C(O)c1cccc([N+](=O)[O-])c1/C=C/c1ccccc1	105% (inactive)	–	109% (inactive)	103% (inactive)	97.7% (inactive)	95.4% (inactive)	107% (inactive)	117% (inactive)	101% (inactive)	90.4% (inactive)
Cn1c(C(N)=O)cc2c1-c1nc(NC3CCCCC3)ncc1CCC2	103% (inactive)	101% (inactive)	78.4% (inactive)	59.5% (inactive)	84.8% (inactive)	91.3% (inactive)	80.6% (inactive)	106% (inactive)	109% (inactive)	–
CCC(c1ccc(OC)cc1)C(CC)c1ccc(O)c(CN2CCCC2)c1 (stereo not given)	43.3% (inactive)	-32.1% (active)	–	-31.1% (active)	21.2% (inactive)	-51.2% (active)	-18.9% (active)	–	-47.4% (active)	-56.1% (active)
CC1=NN2C(=NC3=C(CCC/C3=C\c3ccc(Cl)cc3)C2c2ccc(Cl)cc2)S1 (stereo not given)	101% (inactive)	100% (inactive)	109% (inactive)	106% (inactive)	98.6% (inactive)	102% (inactive)	102% (inactive)	106% (inactive)	92.3% (inactive)	–
Nc1c(C(=O)Nc2ccccc2)sc2nc3c(cc12)CN(Cc1ccccc1)CC3	58.9% (inactive)	61.1% (inactive)	42.6% (inactive)	49.9% (inactive)	48.8% (inactive)	66.4% (inactive)	12.6% (inactive)	74% (inactive)	82.2% (inactive)	–
COc1cc(C2C=C(C)N=C3SC(C)=NN32)cc(OC)c1OC (stereo not given)	108% (inactive)	107% (inactive)	111% (inactive)	114% (inactive)	105% (inactive)	111% (inactive)	114% (inactive)	106% (inactive)	102% (inactive)	–
Clc1nc2ccccc2nc1CI	109% (inactive)	21.3% (inactive)	–	94.9% (inactive)	113% (inactive)	95.8% (inactive)	97.8% (inactive)	119% (inactive)	55.3% (inactive)	49.5% (inactive)
COC(=O)C(CC(=O)c1ccc(-c2ccccc2)cc1)c1ccccc1 (stereo not given)	72.7% (inactive)	20.6% (inactive)	66.3% (inactive)	56.5% (inactive)	88.7% (inactive)	58.6% (inactive)	34.7% (inactive)	66.7% (inactive)	42.6% (inactive)	–
